Results as given in PubChem BioAssay (NCATS).
“And” between values parts separate entries of the source, which are not always exact repeats. Equal values may be shown once. Values without a mark were called inactive. Inconclusive results are not listed. The source made the active and inactive calls. Unless noted, calls follow the shape of the dose curve; as a rule, active = well fitted curve in the direction sought with a large enough effect; inconclusive = small, poorly fitted or top-dose-only effect, or another doubt; inactive = no such curve, though single readings can be large; an effect the other way counts as inactive or inconclusive.

How the values were obtained:
[1] = Cell Viability - BJ (AID 421; calls by dose curve;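 also: potency is read from the fitted curve at half-maximal effect; cells exposed to compound for 40 hours at 37 °C before readout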); conditions: BJ fibroblast viability, qHTS
Method in brief: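 Cytotoxicity as drop in intracellular ATP (CellTiter-Glo, 20 min RT) after 40 hr compound exposure of BJ fibroblasts at 37 °C. Titrations scaled between DMSO and 100 uM tamoxifen, Hill-fitted for AC50.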

[2] = Cell Viability - MRC5 (AID 434; calls by dose curve;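 also: potency is read from the fitted curve at half-maximal effect; cells exposed to compound for 40 hours at 37 °C; potency reflects cytotoxicity seen as loss of intracellular ATP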); conditions: MRC5 lung fibroblast viability, qHTS
Method in brief: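 ATP luminescence read-out (CellTiter-Glo, 20 min RT) after 40 hr, 37 °C compound exposure of 1500 MRC5 cells/well. Data normalized to DMSO (basal) and 100 uM tamoxifen (100% inhibition); AC50 from standard Hill equation.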

[3] = Cell Viability - SK-N-SH (AID 435; calls by dose curve;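 also: potency is read from the fitted curve at half-maximal effect; compound exposure lasted 40 h at 37 °C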); conditions: SK-N-SH neuroblastoma cell viability qHTS
Method in brief: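 CellTiter-Glo ATP luminescence, 20 min RT read; cells pre-plated 5 hr, compound 40 hr at 37 °C, 1500 cells/well, complete medium. Normalized DMSO = 0, 100 uM tamoxifen = 100% inhibition; Hill-fit AC50.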

[4] = Cell Viability - SH-SY5Y (AID 544); conditions: SH-SY5Y neuroblastoma cell viability; viability change, negative = cytotoxic: at 92.2 µM (top of the series);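 also: cells exposed to compound for 40 hours; nearly all actives have a fitted effect of over 55% in size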; also: potency is read from the fitted curve at half-maximal effect
Method in brief: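 Cells were plated at 1500 per well and allowed 5 hr at 37 °C. Compounds were added across a concentration range and incubated 40 hr at 37 °C. CellTiter-Glo was added for 20 min at room temperature before luminescence reading.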

[5] = Cell Viability - Renal Proximal Tubule (AID 545); conditions: renal proximal tubule cells viability, primary cells of rat origin; activity change, negative = cytotoxicity: at 91.7 µM (top of the series);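 also: cells exposed to compound for 40 hours; nearly all actives have a fitted effect of over 40% in size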; also: potency is read from the fitted curve at half-maximal effect
Method in brief: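 Rat kidney proximal tubule cells, freshly isolated; 1000 cells/well, 5 hr settle, compound 40 hr 37 °C. CellTiter-Glo 20 min RT, luminescence read. AC50 by standard Hill fit.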

[6] = Cellular Toxicity (caspase-3) HepG2 (AID 654); conditions: HepG2 caspase-3 activation, luminescence; series mostly up to 92.2 µM; also: potency is read from the fitted curve at half-maximal effect;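 as to caspase-3 activation: cells exposed to compound for 16 hours before reading; 0% = DMSO alone and 100% = caspase signal from 100 µM tamoxifen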
Method in brief: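 Caspase 3/7 activation in HepG2 is measured as rising luminescence after a 16 hr treatment at 37 °C. Values are scaled between DMSO basal and 100 uM tamoxifen, and AC50 is fitted with the Hill equation.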

[7] = Cellular Toxicity (caspase-3) HUV-EC-C (AID 656); conditions: HUV-EC-C cells, caspase-3 activation (apoptosis); series mostly up to 92.2 µM; also: potency is read from the fitted curve at half-maximal effect
Method in brief: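 Luminescent caspase-3/7 activation (aminoluciferin substrate cleavage) in HUV-EC-C cells after 16 hr compound exposure, 37°C. Signal normalized to DMSO basal and 100 uM tamoxifen as 100%; AC50 from concentration-response fitted with the Hill equation.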

[8] = Cellular Toxicity (caspase-3) Mesangial (AID 660); conditions: mesangial cells, normalized: DMSO 0%, 100 µM tamoxifen 100%; at 91.7 µM (top of the series);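 also: combined caspase 3 and 7 activity read by Caspase-Glo luminescence; cells exposed to compound for 16 h before the caspase read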
Method in brief: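 Seed cells derived from normal human renal glomeruli, incubate 5 h, add compounds across concentrations and incubate 16 h at 37 °C. Caspase 3/7 activation is then quantified by luciferase light, with AC50 derived by Hill modeling.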

[9] = Cellular Toxicity (caspase-3) N2a (AID 665); conditions: N2a cells, luminescence; Potency: caspase-3 activation; series mostly up to 92.2 µM;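 also: compound exposure lasted 16 h at 37 °C before readout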
Method in brief: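 Caspase-3/7 activation, measured as increased luminescence from aminoluciferin release, is quantified in mouse N2a cells exposed to compounds for 16 h. Values are normalized to DMSO and 10 uM staurosporine, with AC50 derived by Hill modelling.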

[10] = Cellular Toxicity (caspase-3) Renal Proximal Tubule (AID 667); conditions: renal proximal tubule cells, primary cells freshly taken from rat, solvent-only wells 0%, staurosporine 100%; series mostly up to 91.7 µM;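 also: cells exposed to compound for 16 hours at 37 °C before detection; 0% = DMSO basal and 100% = 10 µM staurosporine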
Method in brief: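 Luminescent caspase 3/7 signal from peptide-aminoluciferin cleavage measures apoptosis in freshly isolated rat kidney proximal tubule cells after 16 h compound exposure. Concentration-response data are normalized to DMSO and 10 uM staurosporine, and AC50 values come from Hill equation fits.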

[11] = molecular target: Cytochrome P450 3A4 (Homo sapiens) (UniProt P08684); test: qHTS Assay for Inhibitors and Substrates of Cytochrome P450 3A4 (AID 884); conditions: recombinant CYP3A4, Luciferin-PPXE luminescence; series mostly up to 57.1 µM; also: nearly all actives have a fitted effect of over 50% in size; also: potency is read from the fitted curve at half-maximal effect; as to activity change, negative = inhibition: % is scaled to controls: 0 for no effect and ±100 for the full control effect
Chain of Cytochrome P450 3A4 (Homo sapiens) (P08684 whole entry, looked up): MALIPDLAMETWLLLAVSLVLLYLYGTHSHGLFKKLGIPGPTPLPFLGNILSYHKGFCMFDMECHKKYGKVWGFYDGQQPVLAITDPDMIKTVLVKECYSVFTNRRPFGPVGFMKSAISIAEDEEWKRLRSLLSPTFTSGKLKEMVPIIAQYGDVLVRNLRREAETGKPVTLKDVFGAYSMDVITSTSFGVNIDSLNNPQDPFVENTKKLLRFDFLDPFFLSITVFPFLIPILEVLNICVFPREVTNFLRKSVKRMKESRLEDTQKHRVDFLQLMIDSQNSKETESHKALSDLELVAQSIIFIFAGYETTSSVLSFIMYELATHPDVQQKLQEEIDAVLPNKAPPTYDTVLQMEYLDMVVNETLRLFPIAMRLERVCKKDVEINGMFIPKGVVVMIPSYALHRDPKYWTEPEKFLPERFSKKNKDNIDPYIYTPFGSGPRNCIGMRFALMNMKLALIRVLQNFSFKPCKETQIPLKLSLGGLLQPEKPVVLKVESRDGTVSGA
Method in brief: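 Luminescent readout of luciferin produced by CYP3A4 (20 nM) dealkylation of Luciferin-PPXE, 25 uM (its KM). NADPH-driven reaction ran 60 min at RT after 10 min compound preincubation; data scaled to 57 uM ketoconazole as 100% inhibition.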

[12] = molecular target: Cytochrome P450 3A4 (Homo sapiens) (UniProt P08684); test: qHTS Assay for Activators of Cytochrome P450 3A4 (AID 885); conditions: recombinant CYP3A4, Luciferin-PPXE luminescence, 60 min; series mostly up to 57.1 µM; also: nearly all actives have a fitted effect of over 65% in size
Method in brief: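 Luminescent readout of luciferin formed from 25 uM Luciferin-PPXE (KM level) by 20 nM CYP3A4 in 200 mM KPO4, with 60 min NADPH-driven reaction at room temperature after 10 min compound exposure. Ketoconazole (57 uM) defined 100% inhibition.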

[13] = molecular target: Peroxisome proliferator-activated receptor alpha (Homo sapiens) (UniProt Q07869); test: qHTS assay for small molecule agonists of the peroxisome proliferator-activated receptor alpha (PPARalpha) signaling pathway (AID 651778); conditions: PathHunter PPARalpha complementation, chemiluminescence, 6 h; max response: active compounds read high; also: potency is read from the fitted curve at half-maximal effect; as to max response: % of control where 0% means no effect
Chain of Peroxisome proliferator-activated receptor alpha (Homo sapiens) (Q07869 whole entry, looked up, the tested form may be a part): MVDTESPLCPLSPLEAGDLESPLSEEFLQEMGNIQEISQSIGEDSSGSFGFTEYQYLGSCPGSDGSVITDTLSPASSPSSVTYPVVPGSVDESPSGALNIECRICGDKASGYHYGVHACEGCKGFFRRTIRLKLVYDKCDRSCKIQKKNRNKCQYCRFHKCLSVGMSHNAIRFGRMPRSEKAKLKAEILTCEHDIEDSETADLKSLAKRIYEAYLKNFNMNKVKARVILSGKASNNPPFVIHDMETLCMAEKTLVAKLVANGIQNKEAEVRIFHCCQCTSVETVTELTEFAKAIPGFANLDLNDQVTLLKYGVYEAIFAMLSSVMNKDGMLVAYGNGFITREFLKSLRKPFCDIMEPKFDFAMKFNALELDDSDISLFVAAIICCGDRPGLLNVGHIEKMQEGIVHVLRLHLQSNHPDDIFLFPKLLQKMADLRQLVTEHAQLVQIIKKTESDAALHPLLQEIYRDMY
Method in brief: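 Enzyme-fragment complementation assay in which ligand-bound PPARalpha translocates and forms an active enzyme that generates chemiluminescence. Cells were plated overnight, exposed to compound for 6 hr at 37 C, and then given detection reagent for 60 min at room temperature.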

[14] = qHTS assay for cell viability of HEK293 cells (AID 743288); conditions: ATP luminescence (CellTiter-Glo), 18 h; max response: active compounds read low; also: nearly all actives have a fitted effect of over 50% in size; also: potency is read from the fitted curve at half-maximal effect
Method in brief: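 ATP luminescence (CellTiter-Glo) reports metabolically competent cell number after parental HEK293 cells, 2,000/well, were treated with DMSO-dissolved compounds for 18 h at 37 C; reagent incubation 30 min, room temperature.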

[15] = molecular target: Mitogen-activated protein kinase 10 (Mus musculus) (UniProt Q61831); test: JNK3 AlphaScreen Assay (AID 530; active = well fitted curve in either direction with a large enough effect, not every such curve was filed as active;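 also: kinase came from lysate of stimulated human HepG2 cells; signal reports phosphorylation of biotinylated GST-cJun 1-79 at Ser73 with 10 µM ATP; % is scaled to controls: 0 for no effect and ±100 for the full control effect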); conditions: JNK3 lysate, c-Jun phosphorylation; series mostly up to 57.1 µM
Method in brief: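 Activity was read by AlphaScreen after JNK3-containing HepG2 lysate (cytokine pre-activated) phosphorylated biotinylated GST-cJun with 10 uM ATP at room temperature. Phospho-Ser73 cJun antibody with Protein-A acceptor beads provided detection.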

[16] = NFAT Signaling Pathway (AID 444; active = well fitted curve in either direction with a large enough effect, not every such curve was filed as active;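 also: carbachol stimulus at about its EC50 of 1 µM final; % is scaled to controls: 0 for no effect and ±100 for the full control effect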); conditions: Jurkat NFAT-bla M1, carbachol, beta-lactamase ratio, 5 h; at 17.2 µM (top of the series) unless noted
Method in brief: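 Jurkat cells with NFAT-driven β-lactamase reporter and co-expressed M1 receptor, stimulated with carbachol (final 1 uM, ~EC50), compound titration, 5 h at 37 °C. CCF4 loaded 1 h at RT; 460/530 nm ratio gave %activity and AC50.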

[17] = Stat Signaling Pathway (AID 446; active = well fitted curve in either direction with a large enough effect, not every such curve was filed as active;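 also: ME-180 cervical cancer cells given 40 pM IL-6 alongside compound; SIE-controlled beta-lactamase reporter measured as 460/530 nm FRET emission ratio; % is scaled to controls: 0 for no effect and ±100 for the full control effect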); conditions: ME-180 (cervical carcinoma) SIE beta-lactamase reporter, IL-6 stimulated, 5 h; at 17.2 µM (top of the series) unless noted
Method in brief: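 FRET read-out (405 nm excitation, 460/530 nm emission) of a beta-lactamase reporter under a STAT-inducible element in ME-180 cervical carcinoma cells. Cells with compound receive 40 pM IL-6 for 5 h. Values are normalised to AC90 stimulation and AC90 JAK-inhibitor controls.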

[18] = molecular target: Glucocorticoid receptor (Homo sapiens) (UniProt P04150); test: GR-GFP Redistribution (AID 450;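 active = compounds whose dose series gives a full or clear partial fitted curve of increased nuclear translocation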; also: potency is read from the fitted curve at half-maximal effect); conditions: U2OS GR-GFP nuclear translocation, laser cytometry, 2 h; series mostly up to 20.6 µM
Chain of Glucocorticoid receptor (Homo sapiens) (P04150 whole entry, looked up): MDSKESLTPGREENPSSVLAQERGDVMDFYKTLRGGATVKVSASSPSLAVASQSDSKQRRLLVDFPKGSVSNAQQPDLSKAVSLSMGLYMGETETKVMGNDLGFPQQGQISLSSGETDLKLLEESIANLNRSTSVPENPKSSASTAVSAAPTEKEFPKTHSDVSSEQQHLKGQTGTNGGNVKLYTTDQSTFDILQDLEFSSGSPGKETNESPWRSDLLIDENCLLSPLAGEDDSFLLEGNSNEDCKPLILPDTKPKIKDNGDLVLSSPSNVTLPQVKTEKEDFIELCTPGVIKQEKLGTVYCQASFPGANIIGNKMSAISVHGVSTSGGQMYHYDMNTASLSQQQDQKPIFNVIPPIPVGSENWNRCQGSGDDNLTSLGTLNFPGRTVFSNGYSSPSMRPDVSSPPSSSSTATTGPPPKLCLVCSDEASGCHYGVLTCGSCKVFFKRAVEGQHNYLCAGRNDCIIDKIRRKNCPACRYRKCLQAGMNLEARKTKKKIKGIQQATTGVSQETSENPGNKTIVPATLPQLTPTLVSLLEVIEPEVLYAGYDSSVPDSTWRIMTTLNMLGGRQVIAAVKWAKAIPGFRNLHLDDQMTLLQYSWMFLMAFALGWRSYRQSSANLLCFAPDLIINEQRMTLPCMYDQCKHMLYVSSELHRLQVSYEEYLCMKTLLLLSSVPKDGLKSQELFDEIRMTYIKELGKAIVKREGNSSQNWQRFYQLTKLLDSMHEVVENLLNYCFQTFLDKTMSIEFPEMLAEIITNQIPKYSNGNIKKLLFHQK

CCC(C)Nc1ccc(NC(C)CC)cc1 (stereo unspecified)
Potency [1]: 14 µM (active)
Potency [2]: 20.7 µM (active)
Potency [3]: 8.73 µM (active)
Potency [4]: 5.01 µM (active)
activity change, negative = cytotoxicity [5]: -100% (active)
Potency [6]: inactive
Potency [7]: inactive
caspase-3 activation [8]: -4.04%
Potency [9]: inactive
outcome [10]: inactive
Potency [11]: 15.8 µM (active)
Potency [12]: inactive
max response [13]: -4.78% and -5%
Potency [14]: 28.2 µM (active)

Cc1cc(O)c(C(C)(C)C)cc1Sc1cc(C(C)(C)C)c(O)cc1C
Potency [1]: 43.8 µM (active)
Potency [2]: 40.2 µM (active)
Potency [3]: 23 µM (active)
Potency [15]: inactive
Potency [4]: 31.6 µM (active)
Potency [5]: 25.1 µM (active)
Potency [6]: 63.1 µM (active)
Potency [7]: 50.1 µM (active)
caspase-3 activation [8]: 140% (active)
Potency [9]: inactive
Potency [12]: inactive
Potency [13]: 11.2 µM (active) and 4.47 µM (active)
Potency [14]: 70.8 µM (active) and 50.1 µM (active)

O=Cc1ccc(Cl)c(Cl)c1
Potency [1]: > 92 µM
Potency [2]: > 92 µM
Potency [3]: > 92 µM
Potency [15]: inactive
Potency [4]: inactive
Potency [5]: inactive
Potency [6]: inactive
Potency [7]: inactive
caspase-3 activation [8]: -1.53%
Potency [9]: inactive
outcome [10]: inactive
Potency [11]: inactive
max response [13]: 1.8%
max response [14]: -7.75%

O=[N+]([O-])c1cc([N+](=O)[O-])c2ccc(S(=O)(=O)O)cc2c1O
Potency [1]: > 92 µM
Potency [2]: > 92 µM
Potency [3]: > 92 µM
Potency [4]: inactive
Potency [5]: inactive
Potency [6]: inactive
Potency [7]: inactive
caspase-3 activation [8]: 1.36%
Potency [9]: inactive
outcome [10]: inactive
max response [14]: -2.67%

O=C(O)CSCC(=O)Nc1ccc(S(=O)(=O)N2CCCCC2)cc1
activity change, negative = inhibition [16]: 5.47%
activity, negative = inhibition [17]: 23%
Potency [18]: > 20.6 µM

CCCc1[nH]nc2c1C(c1cccc(OC)c1)C(C#N)=C(N)O2 (stereo unspecified)
activity change, negative = inhibition [16]: 1.34%
activity, negative = inhibition [17]: -24.8%
Potency [18]: > 20.6 µM

O=C1OC2(c3cc(Br)c(O)c(Br)c3Oc3c2cc(Br)c(O)c3Br)c2c(Cl)c(Cl)c(Cl)c(Cl)c21
Potency [1]: > 92 µM
Potency [2]: > 92 µM
Potency [3]: > 92 µM
Potency [5]: inactive
Potency [6]: inactive
Potency [7]: inactive
caspase-3 activation [8]: -1.97%
Potency [9]: inactive
outcome [10]: inactive
Potency [11]: 20 µM (active)
Potency [12]: inactive
max response [13]: 0.0759%
max response [14]: -29.6%

CCCSc1nnc(NC(=O)Nc2ccccc2)s1
activity change, negative = inhibition [16]: -25.9%
activity, negative = inhibition [17]: -19.6%
Potency [18]: > 20.6 µM

COc1ccc(CC(=O)Nc2cccc(-c3nnc(-c4ccco4)o3)c2)cc1
activity change, negative = inhibition [16]: 29.9%
activity, negative = inhibition [17]: -27.7%
Potency [18]: > 20.6 µM

Cc1cccc(N2CN=c3s/c(=C\c4ccncc4)c(=O)n3C2)c1
activity change, negative = inhibition [16]: -17.2%
activity, negative = inhibition [17]: -0.937%
Potency [18]: > 20.6 µM

CN1CCc2c(C#N)c(N3CCCCC3)nc(NCc3ccccc3)c2C1
activity change, negative = inhibition [16]: -7.69%
activity, negative = inhibition [17]: -16.2%
Potency [18]: > 20.6 µM

COc1ccc(C2/C(=C(/O)c3ccc(OC(C)C)cc3)C(=O)C(=O)N2CCCN2CCOCC2)cc1 (stereo unspecified)
activity change, negative = inhibition [16]: -1.06%
activity, negative = inhibition [17]: -10.9%
Potency [18]: > 20.6 µM

Cc1nc2c(c(=O)n1CC1CCCO1)c1nc3ccccc3nc1n2CC(C)C (stereo unspecified)
activity change, negative = inhibition [16]: 6.99%
activity, negative = inhibition [17]: 8.26%
Potency [18]: > 20.6 µM

CCNCc1cc2cc(C)ccc2[nH]c1=O
activity change, negative = inhibition [16]: -15.2%
activity, negative = inhibition [17]: 2.05%
Potency [18]: > 20.6 µM

CCOc1ccc(-c2nnc3sc(COc4ccccc4)nn23)cc1
activity change, negative = inhibition [16]: 4.76%
activity, negative = inhibition [17]: 4.42%
Potency [18]: > 20.6 µM

COCCOC(=O)c1c(C)oc2ccc(OC(=O)COc3c(F)c(F)c(F)c(F)c3F)cc12
activity change, negative = inhibition [16]: -2.9%
activity, negative = inhibition [17]: 1.17%
Potency [18]: > 20.6 µM

Cn1c2ccccc2c2nn(-c3ccccc3)c(=O)cc21
activity change, negative = inhibition [16]: 2.73%
activity, negative = inhibition [17]: 6.09%
Potency [18]: > 20.6 µM

COc1ccccc1-c1nnc2sc(C3CCCCC3)nn12
activity change, negative = inhibition [16]: -6.47%
activity, negative = inhibition [17]: 8.63%
Potency [18]: > 20.6 µM

CCOc1ccc(C2C(C#N)=C(N)Oc3cc(C)n(CCN4CCOCC4)c(=O)c32)cc1OCC (stereo unspecified)
activity change, negative = inhibition [16]: 7.01%
activity, negative = inhibition [17]: 0.201%
Potency [18]: > 20.6 µM

N#Cc1nc(-c2cccs2)oc1NCc1ccccc1
activity change, negative = inhibition [16]: -20.6%
activity, negative = inhibition [17]: -1.04%
Potency [18]: > 20.6 µM

Oc1ccc2c(c1)C1CCCC1(N1CCOCC1)O2 (stereo unspecified)
activity change, negative = inhibition [16]: 16.1%
activity, negative = inhibition [17]: 2.31%
Potency [18]: > 20.6 µM

CN(C)C/C(Cl)=C(\Cl)c1ccccc1
activity change, negative = inhibition [16]: -119% (active)
activity, negative = inhibition [17]: -22.6%
Potency [18]: > 20.6 µM
